86 compounds from PubChem BioAssay AID652048 (National Center for Advancing Translational Sciences (NCATS), 2013) can be followed below.

Several values for one entry are separate records, joined by “and”; a condition that tells them apart may be missing. Equal entries are not always repeated. In all, about 410,000 compounds went through this assay and about 2,400 (0.59%) were called active. The sample holds actives, similar compounds and a random draw of the others, so the mix is not that of the screen. Rule as the data show it: active = max activation above about 30%; inactive = the rest.

D(3) dopamine receptor (Homo sapiens), sequence (P35462 whole entry, looked up): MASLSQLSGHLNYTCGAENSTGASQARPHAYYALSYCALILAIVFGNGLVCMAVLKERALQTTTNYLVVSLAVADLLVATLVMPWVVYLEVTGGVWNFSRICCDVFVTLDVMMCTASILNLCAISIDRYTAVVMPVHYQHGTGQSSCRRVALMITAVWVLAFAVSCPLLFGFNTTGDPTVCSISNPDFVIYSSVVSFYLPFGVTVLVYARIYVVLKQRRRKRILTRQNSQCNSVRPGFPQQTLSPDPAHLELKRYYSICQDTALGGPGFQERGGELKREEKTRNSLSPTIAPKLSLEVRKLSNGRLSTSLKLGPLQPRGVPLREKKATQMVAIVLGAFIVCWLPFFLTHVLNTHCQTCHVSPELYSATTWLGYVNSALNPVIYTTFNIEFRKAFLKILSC

In this experiment the target is D(3) dopamine receptor (Homo sapiens) (UniProt P35462). As to the kind of experiment: qHTS of D3 Dopamine Receptor Agonist: qHTS. Also: 0% is about no effect. The settings on record: D3R DiscoveRx beta-arrestin cells, luminescence, 90 min; active compounds read high. The method, boiled down:
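Agonist-mode cell screen: cells plated at 1500/well and incubated overnight at 37 °C, then exposed to library compounds for 90 min at 37 °C. Detection reagent was added for 30–60 min at room temperature, and luminescence was read.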
For orientation: Quantitative high-throughput screening tests each substance at several concentrations.
On to `C=C1CC[C@H](O)CC1=C/C=C1\CCC[C@]2(C)[C@@H]([C@H](C)/C=C/[C@H](C)C(C)C)CC[C@@H]12`, for which the max activation is 14.3% (inactive). On to `N#CC(C(=O)c1ccc(S(=O)(=O)N2CCCCCC2)cc1)c1nc2ccccc2[nH]1` (stereo unspecified), for which the max activation was 24% (inactive).

For the compound `CCS(=O)(=O)N1CCC(N2CCN(c3ccccc3)CC2)CC1`, the max activation is 64.6% (active). Turning to `COC(=O)c1cc(NC(=O)CC2C(=O)NCCN2C(=O)c2ccc(F)cc2)cc(C(=O)OC)c1` (stereo unspecified), the max activation is 5.37% (inactive). Consider `O=S(O)CNc1ccc(S(=O)(=O)c2ccc(NCS(=O)O)cc2)cc1`, for which the max activation was -10.5% (inactive). With `O=S(=O)(NCCS(=O)(=O)N1CCN(c2ccccc2)CC1)c1ccc(Cl)cc1`, the max activation was 0.296% (inactive). For `COc1ccc(NC(=O)CCN2CCN(CCO)CC2)cc1`, the max activation was 4.05% (inactive).

For `Cc1cc(NS(=O)(=O)c2ccc(NC(=O)c3ccccc3C)cc2)nc(C)n1`, the max activation is 0.492% (inactive). The figure for `CCn1cc(C(=O)N(C)Cc2ccccc2)c(=O)c2cc(S(=O)(=O)N3CCCCCC3)ccc21` is 3.05% (inactive); for `N[C@H]1CN(c2c(F)cc3c(=O)c(C(=O)O)cn(C4C[C@H]4F)c3c2Cl)CC12CC2` (stereo partly specified) it is -3.15% (inactive).

As to `Cc1nnc(NC(=O)CSc2nc3c([nH]c4ccccc43)c(=O)n2-c2cccc(Cl)c2)s1`, the max activation was 16.6% (inactive). For `C/C=C/C1=C(C(=O)O)N2C(=O)[C@@H](NC(=O)[C@H](N)c3ccc(O)cc3)[C@H]2SC1` the value was -0.123% (inactive). For `CC1(C)S[C@@H]2[C@H](NC(=O)COc3ccccc3)C(=O)N2C1C(=O)OCc1ccccc1` (stereo partly specified) the value was -3.7% (inactive); for `CCC(=O)Nc1ccc2c(c1)nc(CCN1CCN(c3ccccn3)CC1)n2C`, 38.1% (active). For `CCN(CCCNC(=O)c1c(C)oc2ncn(CC(C)C)c(=O)c12)Cc1ccccc1` the value was -16.4% (inactive); for `CC1(C)[C@@H]2CC[C@@]1(C)[C@H](OC(=O)CSC#N)C2`, -0.173% (inactive).

In the case of `CCCCSc1ncnc2c1sc1nc(N3CCOCC3)c3c(c12)CCCC3`, the max activation was -9.06% (inactive). Consider `CCc1ccc(NC(=O)CN2CCC(C(=O)c3ccc(OC)cc3)CC2)cc1`, for which the max activation is -15.3% (inactive). The figure for `COc1cc2c(-c3ccc4c(c3)OCO4)c(-c3ccsc3)oc(=O)c2cc1OC` is 30.4% (active); for `COc1cc2ccccc2cc1C(=O)Nc1ccc(NC(=O)c2cccs2)cc1` it is 30% (active); for `Cc1ccccc1OCC(=O)Nc1c(C(=O)Nc2ccccc2F)oc2ccccc12` it is -10.6% (inactive). The figure for `C[C@H](NC(=O)c1nc[nH]c1C(=O)NCC(=O)OC(C)(C)C)c1ccccc1` is -13.3% (inactive); for `O=C1NS(=O)(=O)c2ccccc21` it is 0.55% (inactive).

`CC1(C)OC[C@@H](COC(=O)CCc2ccc(OC[C@@H](O)CNCCNC(=O)N3CCOCC3)cc2)O1`: the max activation was -23.2% (inactive) and -20.2% (inactive). The figure for `COc1ccc(-c2nc3cnccn3c2NC(C)(C)CC(C)(C)C)cc1O` is 4.14% (inactive); for `COCOc1cc(O)c(C(=O)/C=C/c2ccc(OCOC)c(OCOC)c2)c(OCOC)c1` it is 32% (active); for `O=C(c1ccco1)n1nc(-c2ccc(Cl)cc2)nc1NCc1ccccc1` it is -9.35% (inactive). As for `CCOc1ccc(OCC)c(-c2c(=O)n(OCc3ccc(Cl)cc3)c3ccccc3[n+]2[O-])c1`, the max activation was 39.5% (active). For `O=C1CCC(=O)N(O)CCCCCNC(=O)CCC(=O)N(O)CCCCCNC(=O)CCC(=O)N(O)CCCCCN1` the value was 65.3% (active). For the compound `CC(C)(C)OC(=O)N1CCC(c2c(C(=O)NCc3ccccn3)cnn2-c2ccc(F)cc2)CC1`, the max activation is -0.963% (inactive).

Consider `COc1cccc2c1cc1c(=O)n(CC(=O)N3CCN(c4ccccc4)CC3)nc(C)n12`, for which the max activation is 5.49% (inactive). Regarding `CN(Cc1ccccc1)C(=O)c1cc2c(=O)n(C)c3ccccc3c2s1`, the max activation is -16.8% (inactive). Regarding `COc1cc(C(=O)N2CCN(C/C=C/c3ccccc3)CC2)cc(OC)c1C`, the max activation was 49.9% (active). The figure for `COC(=O)c1ccc(OC(=O)c2nn(C)cc2Cl)c(OC)c1` is 1.35% (inactive).

Consider `COc1ccc(S(=O)(=O)NCCSc2nnnn2-c2ccccc2)cc1`, for which the max activation is -5.06% (inactive). For `CCCc1c2oc(C(=O)O)cc(=O)c2cc2c(=O)cc(C(=O)O)n(CC)c12` the value was -9.91% (inactive); for `Cc1cccc(CNC(=O)c2cnc3sc(N4CCCCC4)nn3c2=O)c1`, 6.54% (inactive); for `CCOc1ccccc1NC(=O)Cc1cccs1`, 49.3% (active).

Regarding `O=C(CCC1N=C2c3ccccc3N=C(SCc3ccccc3F)N2C1=O)NCCc1ccccc1` (stereo unspecified), the max activation is 5.62% (inactive). As for `COc1cc2c(cc1CNC[C@H]1O[C@@H](n3cnc(C(N)=O)n3)[C@H](O)[C@@H]1O)OCO2`, the max activation was 4.9% (inactive). For `Cc1ccc(CNC(=O)Cc2cn(C)c3ccccc23)cc1` the value was -3.47% (inactive); for `O=C(CCn1ccc2cc(S(=O)(=O)N3CCCC3)ccc21)NCc1cccc(Cl)c1`, -1.61% (inactive); for `COc1ccc(C(=O)O/N=C(\N)Cc2ccc(Cl)cc2Cl)cc1OC`, 36.2% (active). For `CCN(CC)S(=O)(=O)c1ccc2c(c1)N(CC(=O)NCC(C)c1ccccc1)C(=O)CO2` (stereo unspecified), the max activation is -18.9% (inactive). For `CSc1ccc(/C=N\NC(=O)COc2ccc(Cl)cc2Br)cc1` the value was 32.8% (active); for `CCOc1ccc(/C=C/C(=O)OCC(=O)c2ccccc2OC)cc1OC`, 3.52% (inactive). For `COC(=O)c1c(NC(=O)c2cc(=O)c3c(C)cc(C)cc3o2)sc2c1CCCC2`, the max activation is 4.95% (inactive).

In the case of `Cc1cccc(NC(=O)c2nc[nH]c2C(=O)NCC(=O)OCc2ccccc2)c1`, the max activation is 74.4% (active). As for `CCOC(=O)Cn1c(=O)n(-c2ccccc2OC)c2nc(-c3cccc(F)c3)nc(C(N)=O)c21`, the max activation was 4.17% (inactive). For `Cc1ccc(OCCSc2nc(C)c(Cc3ccccc3)c(=O)[nH]2)cc1` the value was 4.35% (inactive); for `COC(=O)c1cc(NC(=O)CCc2c(C)nc3c4c(C)cc(C)nc4nn3c2C)cc(C(=O)OC)c1`, -21.8% (inactive). Consider `Cc1nc(CN(C)C(=O)CC2C(=O)NCCN2Cc2ccc(F)cc2)cs1` (stereo unspecified), for which the max activation is 0.365% (inactive).

For the compound `Cc1ccsc1C1C(C#N)=C(N)OC2=C1C(=O)CC(C)C2` (stereo unspecified), the max activation was 1.57% (inactive). The figure for `CCOC(=O)Cc1cccc(-c2cc(CCCCCCc3ccc(O[C@H]4O[C@H](COC(C)=O)[C@@H](OC(C)=O)[C@H](OC(C)=O)[C@@H]4OC(C)=O)c(-c4cccc(CC(=O)OCC)c4)c3)ccc2O[C@H]2O[C@H](COC(C)=O)[C@@H](OC(C)=O)[C@H](OC(C)=O)[C@@H]2OC(C)=O)c1` is -9.52% (inactive); for `O=C(Nc1cccc(C(F)(F)F)c1)c1cc(Br)cc(Br)c1O` it is 0.389% (inactive); for `Cc1ccc(-c2nc(COC(=O)c3c(C)noc3C)cs2)cc1` it is 32.5% (active). For `COc1cc(CNCc2ccc3c(c2)OCO3)c([N+](=O)[O-])cc1OC` the value was -8.17% (inactive).

Consider `COc1ccc(-c2cc(-c3nc(-c4cc(OC)c(OC)c(OC)c4)no3)[nH]n2)c(OC)c1`, for which the max activation was 5.61% (inactive). In the case of `COc1cccc(C(=O)Nc2ccc3oc(-c4ccc5ccccc5c4)nc3c2)c1`, the max activation is 15.1% (inactive). As to `Cc1c(-c2nsc(NC(=O)c3cccc(Cl)c3)n2)nnn1-c1ccccc1C(F)(F)F`, the max activation is -0.907% (inactive). As to `CC1(C)SC2C(NC(=O)COc3ccccc3)C(=O)N2C1C(=O)O` (stereo unspecified), the max activation was 2.21% (inactive) and 6.06% (inactive). For the compound `CC1CCCN(c2csc3ccc(F)cc3c2=O)C1` (stereo unspecified), the max activation is 5.02% (inactive).

`COc1ccccc1/C=C/C1=NC(=C\N(C)C)/C(=O)O1`: the max activation is -12.1% (inactive). For `CCc1cccc(-n2nnc(-c3nsc(NC(=O)c4ccc(C)cc4)n3)c2C)c1` the value was -11.9% (inactive); for `COc1ccccc1N1CCN(c2ncnc3onc(-c4ccc(F)cc4)c23)CC1`, -8.86% (inactive); for `CC(C)(C)C1C/C(=C/c2ccco2)C(=O)/C(=C/c2ccco2)C1` (stereo unspecified), -7.15% (inactive). As to `COc1ccccc1NC(=O)c1sc2nc(C)c(C(=O)Nc3ccc(Cl)cc3)c(-c3ccc(Br)cc3)c2c1N`, the max activation was -10.3% (inactive). With `CC(C)=CCc1ccc(O)c(=O)cc1C(C)C`, the max activation was -8.37% (inactive). For `Cc1ccc(-c2nc3cccc(C)n3c2Nc2ccc3c(c2)OCCO3)cc1` the value was -6.45% (inactive); for `Cc1c(O)cc2c(c1C)O[C@](C)(CCC[C@H](C)CCC[C@H](C)CCCC(C)C)CC2`, 13.3% (inactive). With `COc1cccc(OC)c1OCCN1CCN(C(=O)c2ccco2)CC1`, the max activation was 73.2% (active). For `CCCCN(CC)CCCNC(=O)c1nn(C)c2c1CSc1ccccc1-2` the value was 3.9% (inactive); for `COc1cc2ccccc2cc1C(=O)Nc1cccc(-c2nc3ccccc3o2)c1`, 9.76% (inactive); for `COC(=O)c1ccc(NC(=O)c2cc(S(=O)(=O)N3CCC(C)CC3)cn2C)cc1`, -4.24% (inactive). With `CN(CC(=O)Nc1ccccc1F)S(=O)(=O)c1ccc2c(c1)c(=O)n(C)c(=O)n2C`, the max activation was 47.6% (active).

Regarding `COc1ccc(-c2nc3c(s2)CCc2onc(-c4ccc(OC)cc4)c2-3)cc1`, the max activation is 5.32% (inactive). For `Cc1ccc(CCNC(=O)C2CCN(c3nnc(-n4cccc4CNc4ccc(C)cc4)s3)CC2)cc1` the value was 56.2% (active); for `COc1cc(OC)c(C(=O)NNC(=O)c2ccc(NS(=O)(=O)c3cccs3)cc2)cc1OC`, 2.22% (inactive); for `COc1cc(-n2c(C)nc3cc(C(=O)NCc4ccco4)ccc32)cc(OC)c1OC`, -12.8% (inactive). For `COc1cccc(C(=O)N(Cc2cccc(Cl)c2)Cc2ccco2)c1` the value was -11.4% (inactive); for `CCOC(=O)c1c(NC(=O)/C=C/c2ccc(OC)cc2)sc2c1CCC(C)C2` (stereo unspecified), 59.2% (active); for `COc1cc(-c2c(-c3ccc4c(c3)OCO4)noc2C)ccc1F`, -40.8% (inactive). For `NC(=O)c1ccsc1NC(=O)COC(=O)Cc1n[nH]c(=O)c2ccccc12` the value was -0.194% (inactive).

With `CCCCC(CC)CNC(=O)C1CCN(S(=O)(=O)c2cccc3nsnc23)CC1` (stereo unspecified), the max activation was -12.4% (inactive).

`Cc1c(C=O)c2ccccn2c1C(=O)c1ccncc1`: the max activation was 31.8% (active). Turning to `Cc1cccc(C(=O)OCC(=O)Nc2sccc2C(N)=O)c1C`, the max activation was 3.92% (inactive).
